A short description of assay [1]: qHTS assay to identify small molecule antagonists of the estrogen related receptor (ERR) signaling pathway from Tox21 library - cell viability counter screen (AID 1224834). Note: nearly all actives have a fitted effect of over 30% in size. Note: potency is the fitted concentration of half-maximal effect. The essentials:
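Cytotoxicity of test substances is gauged in the same ERR cells used for the antagonist screen, after 17.5 h of compound treatment at 37 C, by CellTiter-Fluor fluorescence measured after 30 min.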

The target in assay [2] is Luciferin 4-monooxygenase (Photinus pyralis) (UniProt P08659). Description: qHTS assay to identify small molecule inhibitors of firefly luciferase (AID 1224835). Note: nearly all actives have a fitted effect of over 25% in size. Note: potency is the fitted concentration of half-maximal effect. The method in brief: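 Quantitative HTS format; KM concentrations of both substrates. Purified P. pyralis FLuc activity quantified from luminescence images.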
Luciferin 4-monooxygenase (Photinus pyralis), sequence (P08659 whole entry, looked up): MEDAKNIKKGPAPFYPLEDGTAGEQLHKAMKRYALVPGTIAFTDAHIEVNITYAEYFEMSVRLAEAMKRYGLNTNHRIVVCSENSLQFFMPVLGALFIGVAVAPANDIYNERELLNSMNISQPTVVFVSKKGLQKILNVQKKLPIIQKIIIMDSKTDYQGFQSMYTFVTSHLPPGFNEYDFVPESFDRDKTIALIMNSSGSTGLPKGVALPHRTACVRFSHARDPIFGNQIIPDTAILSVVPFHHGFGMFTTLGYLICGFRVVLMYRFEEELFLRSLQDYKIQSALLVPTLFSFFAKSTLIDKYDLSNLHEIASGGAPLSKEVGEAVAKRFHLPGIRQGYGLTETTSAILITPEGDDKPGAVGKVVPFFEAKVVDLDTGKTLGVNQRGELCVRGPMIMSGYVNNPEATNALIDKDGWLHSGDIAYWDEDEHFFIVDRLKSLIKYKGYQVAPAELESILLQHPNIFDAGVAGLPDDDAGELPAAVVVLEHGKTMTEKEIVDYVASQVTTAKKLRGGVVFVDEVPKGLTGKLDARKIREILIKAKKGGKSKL
Assay [3] in a line: qHTS assay to identify small molecule agonists of the constitutive androstane receptor (CAR) signaling pathway - cell viability counter screen (AID 1224836). Note: series mostly up to about 92 µM; nearly all actives have a fitted effect of over 45% in size. The essentials:
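Multiplexed viability check: HepG2-CYP2B6-hCAR cells, 15-point compound dosing, 0.75 uM PK11195 final, 23 h at 37 C, CellTiter-Fluor fluorescence.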

Assay [4] in a line: qHTS assay to identify small molecule antagonists of the constitutive androstane receptor (CAR) signaling pathway - cell viability counter screen (AID 1224837). Note: series mostly up to about 92 µM; nearly all actives have a fitted effect of over 45% in size. The essentials: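 Multiplexed cytotoxicity read-out for the CAR antagonist screen: double-stable HepG2-CYP2B6-hCAR cells co-treated with 50 nM CITCO (final) and compound over 15 concentrations, incubated 23 hr, then assessed by CellTiter-Fluor fluorescence.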

For assay [5], the target named is Nuclear receptor subfamily 1 group I member 3 (Homo sapiens) (UniProt Q14994). Description: qHTS assay to identify small molecule antagonists of the constitutive androstane receptor (CAR) signaling pathway (AID 1224838). Note: nearly all actives have a fitted effect of over 40% in size. The method in brief: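 Compounds were titrated across 15 concentrations onto HepG2 cells double-stably expressing hCAR and a CYP2B6-2.2kb reporter, together with 50 nM CITCO (final). After 24 h at 37 C, luciferase activity was measured by luminescence.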
Nuclear receptor subfamily 1 group I member 3 (Homo sapiens), sequence (Q14994 whole entry, looked up): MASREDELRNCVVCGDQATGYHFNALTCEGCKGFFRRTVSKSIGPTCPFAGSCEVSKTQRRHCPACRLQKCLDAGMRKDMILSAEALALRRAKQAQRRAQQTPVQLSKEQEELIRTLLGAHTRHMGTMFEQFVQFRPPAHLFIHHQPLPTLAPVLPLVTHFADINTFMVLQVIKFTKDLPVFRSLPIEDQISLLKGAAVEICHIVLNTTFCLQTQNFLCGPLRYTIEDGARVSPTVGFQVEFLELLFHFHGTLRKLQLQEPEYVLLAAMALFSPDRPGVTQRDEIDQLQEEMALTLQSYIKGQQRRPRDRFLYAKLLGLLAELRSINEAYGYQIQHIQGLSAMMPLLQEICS

A short description of assay [6]: qHTS assay to identify small molecule antagonists of the estrogen related receptor signaling pathway with the pleiotropic PPARgamma coactivator (PGC) from Tox21 10K library - cell viability counter screen (AID 1224840; active = well fitted cell-killing curve with a large enough effect in the repeat runs, not every such curve was filed as active; note: nearly all actives have a fitted effect of over 40% in size; note: potency is the fitted concentration of half-maximal effect). The essentials: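 Step one, plate 2,000 PGC/ERR cells per well; step two, incubate 6 h at 37 C/5% CO2; step three, pin-transfer compounds; step four, incubate 17.5 h; step five, add CellTiter-Fluor and read fluorescence after 30 min.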

Assay [7] is described as follows: qHTS assay to identify small molecule antagonists of the estrogen related receptor signaling pathway with the pleiotropic PPARgamma coactivator (PGC) from Tox21 10K library (AID 1224841; call rule not given here; note: actives are mostly falling curves and most rising ones were filed inactive; nearly all actives have a fitted effect of over 50% in size; note: potency is the fitted concentration of half-maximal effect). The method in brief:
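Antagonism in this quantitative HTS is taken from loss of luciferase signal in PGC/ERR cells. Cells (2,000/well) are treated with compounds in DMSO after a 6 h settling period and read by One-Glo luminescence after 18 h.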

Assay [8] in a line: qHTS assay to identify small molecule agonists of the estrogen related receptor signaling pathway with the pleiotropic PPARgamma coactivator (PGC) from Tox21 10K library (AID 1224842). Note: nearly all actives have a fitted effect of over 15% in size. The essentials:
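PGC/ERR reporter cells (NTP line) were seeded 2,000 per well, rested 6 h at 37 C/5% CO2, then pin-dosed with compounds in DMSO for 18 h at 37 C; luciferase read by One-Glo luminescence after 30 min at room temperature.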

Assay [9] has as its target Thyrotropin receptor (Homo sapiens) (UniProt P16473). Description: qHTS assay to identify small molecule agonists of the thyroid stimulating hormone receptor (TSHR) signaling pathway (AID 1224843; calls by dose curve; note: nearly all actives have a fitted effect of over 45% in size; note: potency is the fitted concentration of half-maximal effect). The method in brief: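 TSHR-expressing HEK293 cells (800 per well) were exposed to compounds for 30 min at room temperature. cAMP was then detected by HTRF competition with cAMP-d2 and anti-cAMP cryptate, read after 1 h at room temperature. Fifteen concentrations, triplicate.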

Assay [10] is described as follows: qHTS assay to identify small molecule agonists of H2AX (AID 1224845; active = well fitted activation curve with a large enough effect in the signal ratio in the repeat runs, not every such curve was filed as active; the % refers to the signal ratio). The method in brief: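 Wild-type CHO-K1 cells plated overnight, then exposed 3 hr at 37C to compounds at 15 concentrations (0.76% DMSO). Lysed, then HTRF anti-pH2AX(S139)-cryptate/anti-H2AX-d2 detection after 24 hr at room temperature; emissions 665 and 620 nm.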
Assay [11] in a line: qHTS assay to identify small molecule agonists of the hypoxia (HIF-1) signaling pathway (AID 1224846; active = well fitted activation curve with a large enough effect in the signal ratio in the repeat runs, not every such curve was filed as active; the % refers to the signal ratio). The method in brief: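 Steps: seed ME-180 HRE-bla cells (2,000/well, 0.5% dialyzed FBS); incubate 5 hrs at 37C; pin-transfer compounds or DMSO; incubate 17 hrs; add LiveBLAzer B/G substrate CCF4-AM; measure reporter activation by FRET.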
Assay [12] in a line: qHTS assay to identify small molecule agonists of H2AX - cell viability counter screen (AID 1224847; calls by dose curve; note: nearly all actives have a fitted effect of over 30% in size; note: potency is the fitted concentration of half-maximal effect). The essentials: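 After overnight plating of 1000 CHO-K1 cells per well, a 15-concentration compound series was applied for 3 hr at 37C. Luminescence from CellTiter-Glo, read following 30 min at room temperature, reflected cell viability.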
A short description of assay [13]: qHTS assay to identify small molecule antagonists of the estrogen related receptor (ERR) signaling pathway from Tox21 library (AID 1224848). Note: nearly all actives have a fitted effect of over 50% in size. The essentials:
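Cells: ERR line, 2,000/well; 6 h preincubation 37 C/5% CO2. Cpd in DMSO via pin tool; 18 h, 37 C. ONE-Glo, 30 min RT, luminescence.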

The nature of assay [14]: qHTS RealTime-Glo MT Cell Viability Assay in HepG2 cells - 24 hour (AID 1224867). Note: nearly all actives have a fitted effect of over 50% in size. The method in brief:
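HepG2 cells were seeded at 600 cells/well together with NanoLuc luciferase and a cell-permeant prosubstrate, preincubated 5 h at 37 C/5% CO2, then pin-dosed with compounds in DMSO. Nonlytic luminescence from viable cells was read at each time point.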

Assay [15] is described as follows: qHTS RealTime-Glo MT Cell Viability Assay in HEK293 cells - 32 hour (AID 1224868). Note: nearly all actives have a fitted effect of over 50% in size. Note: potency is the fitted concentration of half-maximal effect. The essentials:
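HEK293 cells were seeded at 600 cells/well together with NanoLuc luciferase and cell-permeant prosubstrate, preincubated 5 h at 37 C/5% CO2, then given compound in DMSO by pintool. Luminescence from viable-cell prosubstrate reduction was read repeatedly over 40 h.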

Assay [16] can be described thus: A CellTox Green Cytotoxicity Assay to monitor cytotoxicity in HEK293 cells - 0 hour (AID 1224869). Note: nearly all actives have a fitted effect of over 50% in size. The essentials:
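Cytotoxicity was tracked continuously in HEK293 cells by a DNA-binding dye excluded from viable cells. Compounds were transferred in DMSO 5 h after seeding; fluorescence was recorded at intervals up to 40 h.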

A short description of assay [17]: qHTS assay to identify small molecule agonists of the hypoxia (HIF-1) signaling pathway - cell viability counter screen (AID 1224844; calls by dose curve; note: nearly all actives have a fitted effect of over 50% in size). The essentials: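 Tox21 10K compounds were added to HRE-bla ME-180 cells (0.5% dialyzed FBS) and incubated 17 hrs at 37C; ATP-based CellTiter-Glo luminescence then reported cell viability in the same wells.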
The target in assay [18] is Nuclear receptor subfamily 1 group I member 3 (Homo sapiens) (UniProt Q14994). Put plainly: qHTS assay to identify small molecule agonists of the constitutive androstane receptor (CAR) signaling pathway (AID 1224839). Note: potency is the fitted concentration of half-maximal effect; nearly all actives have a fitted effect of over 15% in size. The method in brief: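 Using human hepatoma HepG2 cells engineered with hCAR and a CYP2B6-2.2kb reporter, 15-concentration compound series were incubated 24 h alongside PK11195 at 0.75 uM final, with luminescence quantified afterwards.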

Molecules are shown by their SMILES. Several values for one entry are separate records, joined by “and”; a condition that tells them apart may be missing. Equal entries are not always repeated. Inconclusive results are not listed. More than one record can exist for a structure, and the calls need not agree. Activity calls are given as the source filed them. Unless noted, calls come from the whole dose curve; as a rule, active = well fitted curve in the direction sought with a large enough effect in the repeat runs; inconclusive = weak or mixed curves; inactive = no such curve, though single readings can be large; an effect the other way counts as inactive or inconclusive.

The values that follow come from PubChem BioAssay (Tox21).

Thyrotropin receptor (Homo sapiens), sequence (P16473 whole entry, looked up): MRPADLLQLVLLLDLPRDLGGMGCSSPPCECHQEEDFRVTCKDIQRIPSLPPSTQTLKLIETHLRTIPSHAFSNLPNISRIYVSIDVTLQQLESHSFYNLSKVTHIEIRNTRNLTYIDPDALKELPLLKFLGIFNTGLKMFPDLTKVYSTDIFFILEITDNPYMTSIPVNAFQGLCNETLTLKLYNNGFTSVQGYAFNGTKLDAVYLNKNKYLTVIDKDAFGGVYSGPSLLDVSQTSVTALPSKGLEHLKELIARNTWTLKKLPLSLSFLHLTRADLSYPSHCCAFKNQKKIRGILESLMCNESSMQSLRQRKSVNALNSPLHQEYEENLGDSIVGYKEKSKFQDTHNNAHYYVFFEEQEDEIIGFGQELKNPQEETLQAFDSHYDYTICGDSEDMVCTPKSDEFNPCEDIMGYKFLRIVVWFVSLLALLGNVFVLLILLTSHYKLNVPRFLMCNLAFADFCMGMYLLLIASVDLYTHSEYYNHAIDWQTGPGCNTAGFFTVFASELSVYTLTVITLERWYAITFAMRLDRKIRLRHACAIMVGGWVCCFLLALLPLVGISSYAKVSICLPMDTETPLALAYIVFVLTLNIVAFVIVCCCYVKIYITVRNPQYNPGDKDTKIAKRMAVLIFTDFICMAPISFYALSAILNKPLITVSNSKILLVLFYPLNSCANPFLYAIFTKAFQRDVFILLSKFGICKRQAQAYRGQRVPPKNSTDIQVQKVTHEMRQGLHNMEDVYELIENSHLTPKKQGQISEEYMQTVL

With `O=C(OCc1ccccc1)c1ccccc1`, the Potency result in assay [1], in assay [3], in assay [4], in [5], in assay [6] and in assay [7] was “inactive” each time. The Potency entry in assay [8], in [9], in assay [10], in assay [12], in [13] and in assay [15] was “inactive” in each case. The Potency result in assay [16] is “inactive”. Also, the Potency in assay [2] was 14.2 µM (active) and 11.2 µM (active) and 9.77 µM (active). Further, the molecule was classed as inactive in [11] and in assay [14].

As for `CC1=NN(c2ccccc2)C(=O)C1`, the Potency result in assay [1], in assay [2], in assay [3], in assay [4], in assay [6] and in assay [9] was “inactive” in each case. The Potency result in [10], in [12], in [15] and in assay [16] was “inactive” each time. Further, the call in [14] was inactive.

As to `O=C(O)CCCCC1CCSS1` (stereo not drawn), the Potency entry in assay [1], in assay [2], in assay [3], in assay [4], in [6] and in [7] was “inactive” throughout. In addition, the Potency result in assay [8], in assay [9], in [17], in assay [10], in assay [12] and in assay [13] was “inactive” each time. The Potency entry in assay [15] and in assay [16] was “inactive” in each case. The molecule was classed as inactive in assay [14].

As to `NC(N)=NC(N)=NCCc1ccccc1`, the Potency result in assay [1], in assay [2], in [3], in assay [4], in [6] and in [9] was “inactive” in each case. Moreover, the Potency entry in [17], in [10], in assay [12], in assay [15] and in assay [16] was “inactive” throughout. In addition, the molecule was classed as inactive in assay [11] and in assay [14].

As to `Oc1cccc(O)c1`, the Potency result in assay [1], in [2], in assay [3], in [4], in [6] and in assay [8] was “inactive” each time. Besides, the Potency result in assay [9], in assay [10], in assay [12], in [13], in assay [15] and in assay [16] was “inactive” in each case. Also, in [7], the Potency was 18.8 nM (active) and inactive. Besides, the molecule was called inactive in assay [11] and in [14].

Take `CC(C)=CCC/C(C)=C/CO`: the Potency result in assay [1], in assay [2], in assay [3], in assay [4], in assay [6] and in [9] was “inactive” each time. In addition, the Potency entry in assay [17], in assay [10], in assay [12], in assay [15] and in assay [16] was “inactive” throughout. Besides, the call in assay [14] was inactive.

For `Nc1ccc(N=Nc2ccccc2)c(N)n1`, the Potency in assay [1] was 48.8 µM (active) and 48.6 µM (active) and 21.1 µM (active); in assay [2] it was 8.99 µM (active) and 7.96 µM (active) and 7.76 µM (active); in assay [18] it was 24.5 µM (active) and 9.69 µM (active) and 5.96 µM (active); in [6], 38.6 µM (active); in assay [15], 43.9 µM (active) and 24.5 µM (active). For the same molecule, the Potency entry in assay [5], in [9], in assay [17], in assay [12] and in [16] was “inactive” throughout. Also, the result in assay [14] was inactive.

In the case of `CCCCCCCCCCCCCC(=O)OC(C)C`, the Potency result in assay [1], in assay [2], in assay [3], in assay [4], in assay [6] and in assay [9] was “inactive” in each case. Also, the Potency result in assay [10], in assay [12] and in [16] was “inactive” throughout. Besides, the outcome in assay [11] and in [14] was inactive. In addition, in [15], the Potency entry was “inactive and 2.45 µM (active)”.

For the molecule `COC(=O)c1ccc(O)cc1`, the Potency entry in assay [1], in assay [2], in [3], in assay [4], in assay [6] and in assay [9] was “inactive” in each case. Besides, the Potency result in assay [17], in assay [10], in assay [12] and in assay [16] was “inactive” in each case. Further, the call in [11] was inactive.

For the molecule `C#C[C@]1(O)CC[C@H]2[C@@H]3CCc4cc(O)ccc4[C@H]3CC[C@@]21C`, the Potency in assay [1] is 27.1 µM (active) and 19.3 µM (active) and 8.41 µM (active); in assay [9] it was 13.6 µM (active) and 21.7 µM (active) and 8.41 µM (active); in assay [12] it was 100 µM (active) and 61.9 µM (active); in assay [15], 8.65 µM (active) and 19.5 µM (active). For the same molecule, the Potency result in assay [2], in [3], in assay [4], in [10] and in assay [16] was “inactive” in each case. Also, the molecule was called inactive in assay [11] and in assay [14].

In the case of `CC(=O)/C=C/C1=C(C)CCCC1(C)C`, the Potency result in [1], in [2], in [3], in assay [4], in assay [6] and in [17] was “inactive” in each case. For the same molecule, the Potency entry in assay [10], in assay [12], in [15] and in [16] was “inactive” throughout. Further, the molecule was called inactive in assay [11] and in [14].

`CC(=O)c1ccc(S(=O)(=O)NC(=O)NC2CCCCC2)cc1`: the Potency entry in [1], in [2], in assay [3], in assay [4], in assay [6] and in [9] was “inactive” each time. The Potency result in assay [17], in [10], in assay [12], in [15] and in assay [16] was “inactive” throughout. Besides, in assay [14], the outcome was inactive.

For `O=C(O)Cc1cccc2ccccc12`, the Potency result in [1], in [2], in assay [3], in [4], in [6] and in [9] was “inactive” throughout. In addition, the Potency result in assay [10], in [12], in assay [15] and in assay [16] was “inactive” in each case. For the same molecule, the call in [11] and in assay [14] was inactive.
